In the supplement of paper PMC11417369:
In all, about 25,000 sequences were measured (“ln(normalized median fluorescence intensity)”: median about 6.7, highest 2% from about 10 on). The sample as a whole holds a higher share of the highest values than the screen did.

Tested on: PfHDP1 homeodomain (GST-tagged)
Test: gcPBM binding intensity (ln(normalized median fluorescence intensity)); higher = stronger DNA binding
Method in brief: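 GST-fused DNA-binding domains of P. falciparum, expressed in E. coli, were applied at about 25 μg on average for 1 h to an Agilent 4 × 180k array of primer-extended double-stranded 36-bp intergenic genomic probes and negative controls. Binding intensity is the highest Masliner-normalised natural-log median intensity across replicate spots of either probe orientation, measured with Alexa488 anti-GST antibody and a 488 nm scan.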

Sequence | gcPBM binding intensity (ln)
CATATATAAATATGTATGCACTTTAACAAAATGTAT | 7.25
ATTTCTACTAAAAATACACACGATGATACAACGAAG [CACACA_site1755] | 6.85
ATGTGCACATATAAAAGTACACGCACATATATATAT [XGTACX_site1238] | 11
TTTTTTGTTAAGTTGGTGCAAACAATAGTTATTGAC | 10.7
TTCTTTTTCCAATTTGCACACCACAAAATTATATAT [CACACA_site2909] | 10.6
TTTTATAATATTTAAAGTACATTCTAAAAATATAAT [XGTACX_site8033] | 6.01
ATATATATATATGCATGTACATATATTTGTTATATC [XGTACX_site3197] | 9.16
TTTTTCATAAGAAGCACACAAAAAATGATAGAGAAT [CACACA_site1417] | 7.39
AAATAAAGAATATAAATACACACTTAAATATATATT [CACACA_site4007] | 6.44
AAAGTTTTTATAAAAAAAAAAATAAATACCATATAT [XGTACX_negctrl_site113] | 6.5
TGCCCTAACCATACTACACACACTGCTCAAAATAGT [CACACA_site2219] | 7.09
AACACATACATATATGCACACATTTTATTCCATTAT [CACACA_site2834] | 10.1
CAAATAGCTAGCTGTGCACACAAACATATTTTCCAA [CACACA_site879] | 11
CCATTTTAAATATGCACACAGATGCACTAACACATT [CACACA_site5099] | 10.6
CACTTTTTTTAAATGTGTACGTATATGAAAATATCA [XGTACX_site4854] | 6.38
CTCTATAAATGCTGCACACACATTTAATTATTTAAG [CACACA_site2582] | 8.11
ATATATATTTAAAAAAGTACAGAAGAAAATAACCCA [XGTACX_site642] | 7.19
GTCTCCTTTATTTTTGGTACAGATAAGATAAAAGGA [XGTACX_site1591] | 6.46
TATACATATTTTATAGCACACAAATAATAATATGTA [CACACA_site8129] | 6.63
TTTCTTTTTAAATATATACACACCGTGGGTACATAT [CACACA_site9102] | 6.81
TATATATATATATATTGTACTAATTGTGCAAATGAG [XGTACX_site682] | 10.9
TTACAAGTAAAAGGTACACACATTATAAATACAAAT [CACACA_site4752] | 6.93
AACAACAACTAATATGCACACATTTAAAAACAAAAT [CACACA_site2440] | 9.7

Sequence | gcPBM binding intensity (ln)
TATATATATATAACAACACACACAGATCATAAAACT [CACACA_site8670] | 8.9
GTATGTGTATGTGTATGTACATATGTATGTATAAAA [XGTACX_site8191] | 8.13
TATATATATATAATAGTGCATAAATAAATATATAAA | 9
ATATTATATAAATACACACACACATGCATGCACATA [CACACA_site4236] | 10.3
ATAAACATGGAAATGTATTAAAAGCAAGTATATAAA [XGTACX_negctrl_site516] | 6.66
GTAGGCATTAAAAAATGTACAAAATATTATGAATTG [XGTACX_site1615] | 6.32
TTTATTATACAAAATTGTACTTTATAATTTTATGTA [XGTACX_site5846] | 6.31
TGCACAAAGTTATGCACACACCTAAAATTAATTTTT [CACACA_site7385] | 10.5
GTACATAATTATTATGCACACATATTTTTATGTATT [CACACA_site8132] | 10.5
TGTTAATAAAGGTGTACACAAAATAAAAAAAATTAT [CACACA_site4288] | 7.2
ATATAATATTTATATGCACACTTTTCTATATATAAG [CACACA_site6100] | 8.84
TAGACAAAATATAATGCACACTATTATTTTTATTTA [CACACA_site5508] | 10.4
ATTATTACATATAATGCATGTGCATATATTTTTATA [TGCATGCA_site701] | 11
ATATTTTCAGTTCTCCATTATGTTCCCATTATTTTT [CACACA_negctrl_site990] | 7.03
TATATATATATTTTTTGTACATATTATATAATATAC [XGTACX_site5187] | 8.42
ATACATATATAATTATGTACGTATATTTTATATAAC [XGTACX_site4292] | 6.14
CATTTGCCCAGGCACACACACATAAAAAGAAAAATA [CACACA_site356] | 6.34
AGGAAATTTGTTATTGCACACAAATTTTTCTTTTTT [CACACA_site8732] | 9.48
ATATATTTTTAGCACAGTACAATATAATTAAATATA [XGTACX_site6779] | 7.02
ATTATTCTATATGAAACATGCATACATTTGTATTTT [TGCATGCA_site823] | 6.53
TATAAAAATAATATTACACACATGTAAAATGGGGGT [CACACA_site9071] | 7.03
TTTATTTTATCATTTGCACACGCACCCAGACATAAA [CACACA_site4347] | 10.6
TAATTATGCGGACACACACACACACCCAACTAAAAA [CACACA_site5427] | 6.81

Sequence | gcPBM binding intensity (ln)
TTTTTAATTTTGTGGGTGCTTTCGTGTTATTATATA | 7.23
AAAAAATAGAATATGGGTACTAAAAAGATACAAACA [XGTACX_site4464] | 6.84
TAACTTAATATTAATGCACACAATTTATATATATAT [CACACA_site3903] | 10.4
GAAAAGCATAGATGCACACATATATATATATATATA [CACACA_site2169] | 9.77
ATATATATATATCAGAGTACATTCTTTAAAATATAT [XGTACX_site5915] | 8.7
TATATCAAAATACATACACACATTTGTATTTACATT [CACACA_site5485] | 6.58
CATATAAATACATGCACACAAAAATATCAATACATT [CACACA_site2392] | 8.76
AACGTTCAATTTAAATGTACAAATGTATTTAAATAT [XGTACX_site315] | 6.38
TATGTACACCCATATACACACCTCTATAATATATAT [CACACA_site4563] | 7.13
TTTTAATATATAGAGTAACAAATTTGTCTATTAATA [CACACA_negctrl_site1495] | 6.6
TTATATTAAAAAAGATGTACGTTTAGGAAAAATATA [XGTACX_site7456] | 6.53
TACATACATACATACACACATACATATGTATATATA [CACACA_site2480] | 7.37
ATCTTATATATACGTTGTACTACAGGATATGTCATA [XGTACX_site5734] | 6.63
TGCTTTTCTTTTTGCACACTTATGCATATATATATA [CACACA_site2583] | 10.8
TTTATATTAATTGATGTGCACTGAAATATTTGTCCA [GTGCAC_site9655] | 9.08
GGAATATATATACATACACACATATATATATATATA [CACACA_site1666] | 9.32
TCATATATCCTTATCACACATATAATAAATTCCCTT [CACACA_site4457] | 6.59
ATTTCTCTATCGTAATGTACAAAAAAAAGGGAAAAG [XGTACX_site1335] | 6.48
ACACATACACATTAGGTGCACATAATTCAATATTAC [GTGCAC_site9862] | 10.6
AAAAGATAATTATGCACACACACACCCCCACCCAAC [CACACA_site2570] | 10.5
TTTTTTTCTTCTTTTCTCTTAAAAATATTGAATATT [CACACA_negctrl_site1762] | 6.28
AATAAATGGAAAAGGTGTACACAAAAAAAAGGGAAA [XGTACX_site4956] | 7.54
ATGTGCACATGTAGAAGTACTTTTTCTTAAAATACT [XGTACX_site8341] | 10.9

Sequence | gcPBM binding intensity (ln)
TATATAAAGATATATACACACAAAAAAAAAAAAAAA [CACACA_site6778] | 6.32
CAAAATGATATGACAACACACAACCTATAGTAAGAC [CACACA_site1287] | 6.91
TCTTCTTTTTTTTTTTTGTATTATTATAAATATTAT [CACACA_negctrl_site1668] | 6.53
ACATGTCAAACATTTGCACACAAAAAAATAAAAATT [CACACA_site691] | 10.2
ATGTGTATATATTATTGTACATATATATATATATAT [XGTACX_site4627] | 9.24
GAAAACGTTTGAAGTTGTACATATGTATAAAAAGAA [XGTACX_site2304] | 7.74
GTATGTATATATATATGTACATACTGTTTATCGTTA [XGTACX_site6168] | 6.4
TTTGTATTACGTTTGTGTACATATACAATGTGTTTT [XGTACX_site7708] | 6.38
AAAAAAATCTCCAGTGTGCACAATCACATAATATAT [GTGCAC_site9833] | 10.8
ATACATGTTTTATGTGCACACAAAGTTGTTATGAGG [CACACA_site4032] | 10.8
ACATAAGATGAAAAATGTACATTCAAAAAATGAAAT [XGTACX_site3227] | 6.52
TATATATCAATATGCACACACAAGAAGTAATTATAA [CACACA_site7487] | 9.74
TATATATTTCGGTGTGCACACTTTTTATTTTTATCC [CACACA_site1726] | 10.7
TCGTAGTTACTATGGCAAGAAAATAAACGGTCTTGT [GTGCAC_negctrl_site684] | 6.6
AAAATGTATTCTCTCATGCACACTTTCTTTAAGGGA [CACACA_site2196] | 8.5
AATTGTGCATTATATTGTACACGTGTTGTATATATT [XGTACX_site975] | 10.8
TATAAATTATAAATTGCACACATATTTTTATATTTA [CACACA_site8974] | 10.1
TATATATTTTCTTTTGCACACTGTTTTCCTTTTTTT [CACACA_site2739] | 10.2
TAATGAAGCTTATGCACACGTTCATTATTTATATTA [CACACA_site3219] | 10.4
CAATAAATCGAAATCGTGCACGGACACATGCAGTAG | 10.9
ATATAAAAAAATTGCACACATAAATATATACATATA [CACACA_site1218] | 10.1
ATATATATATATTGCACACACAATTATTATTATTAT [CACACA_site2299] | 10.6
